Screens (PubChem BioAssay)
Sampled rows, rich in hits. Any-hit rate of the full collection: about 1.4%.
AmpC inh detg: inhibitors of E. coli AmpC beta-lactamase with detergent | P00811 | AmpC hydrolysis of nitrocefin, absorbance 480 nm, 0.01% Triton | Potency, µM (titrated, usually from 114 µM), without a hit: at the top dose activity change, negative = inhibition, actives largely listed as inhibitors | 370,000 compounds, 0.041% hits | AID 485294;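 further: 0% = no-compound wells and -100% = no-enzyme wells; nearly all actives have a fitted effect of over 25% in size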
Target sequence (P00811 whole entry, looked up): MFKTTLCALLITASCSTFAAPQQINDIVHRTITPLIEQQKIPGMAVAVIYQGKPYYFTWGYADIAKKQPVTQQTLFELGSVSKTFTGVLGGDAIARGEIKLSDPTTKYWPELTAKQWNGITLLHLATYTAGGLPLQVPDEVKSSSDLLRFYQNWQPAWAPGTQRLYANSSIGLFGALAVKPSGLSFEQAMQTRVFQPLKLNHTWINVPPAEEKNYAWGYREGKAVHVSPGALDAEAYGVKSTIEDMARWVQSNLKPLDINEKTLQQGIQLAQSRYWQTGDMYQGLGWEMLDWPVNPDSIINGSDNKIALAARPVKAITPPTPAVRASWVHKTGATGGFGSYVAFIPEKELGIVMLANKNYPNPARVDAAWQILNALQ
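AmpC (5.3 nM in the dispensed reagent) in 20 mM phosphate pH 7.0 with 0.01% (detergent screen) or 0.0001% Triton X-100 was preincubated with compounds for 15 min at room temperature. Nitrocefin was then added from an 800 uM solution, and hydrolysis was followed at 480 nm.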
AMA1-RON2 inh: AMA1-RON2 (P. falciparum) interaction inhibition; 360,000 compounds, 0.2% hits; AlphaScreen AMA1-biotinylated RON2 peptide binding; Potency, µM (top dose mostly 58.2 µM), for inactives: at the top dose activity change, negative = inhibition, hits mostly inhibitors;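 further: 0% = vehicle wells and -100% = peptide control; nearly all actives have a fitted effect of over 45% in size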
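AMA1 (3D7) with his tag at 25 nM final met compounds first, then biotinylated RON2 peptide at 25 nM; detection used donor plus acceptor beads, 10 µg/mL apiece, read by AlphaScreen after 30 min at room temperature.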
Vaccinia mCherry: inhibitors of vaccinia virus infection (mCherry reporter signal); Vaccinia virus mCherry reporter infection, fluorescence; Potency, µM (doses to about 36.5 µM), without a hit: at the highest dose activity change, negative = inhibition, usual class: inhibitors; 310,000 compounds, 0.63% hits; AID 720579; calls by dose curve; tested in A549 cells; further: on the % scale 0 is the no-effect control and ±100 the full control effect; nearly all actives have a fitted effect of over 35% in size
Vaccinia Venus: inhibitors of vaccinia virus (Venus reporter) | Potency, µM (top dose mostly 36.5 µM), inactives show top-dose activity change, negative = inhibition, actives largely listed as inhibitors | 330,000 compounds, 0.46% hits | Vaccinia virus Venus reporter expression, fluorescence; calls by dose curve; tested in A549 cells; further: on the % scale 0 is the no-effect control and ±100 the full control effect; nearly all actives have a fitted effect of over 30% in size
AmpC no deterg: inhibitors of E. coli AmpC beta-lactamase without detergent. P00811. AmpC nitrocefin hydrolysis, absorbance 480 nm, 0.0001% Triton. Potency, µM (top dose mostly 57.1 µM), for inactives: at the highest dose activity change, negative = inhibition, hits mostly inhibitors. 330,000 compounds, 0.52% hits;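 further: plate controls were no compound for no effect and no enzyme for full effect; nearly all actives have a fitted effect of over 20% in size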
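20 mM phosphate pH 7.0 + 0.01% (detergent screen) or 0.0001% Triton X-100; 5.3 nM AmpC reagent; cpd preinc 15 min RT; nitrocefin (800 uM stock) to start; A480 q20 s × 4 min; Activity was normalised to no-enzyme and no-compound control wells.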
SARS PLP yeast: inhibitors of SARS-CoV papain-like protease in yeast | AID 485353 | S. cerevisiae expressing SARS-CoV PLpro, growth rescue | 330,000 compounds, 0.19% hits | Potency, µM (highest dose often 32.9 µM), for the others: at the top dose activity, positive = growth rescue, actives largely listed as activators; calls by dose curve; further: 0% is about no effect; nearly all actives have a fitted effect of over 55% in size
Numbers without * were called inactive; i = inactive; u = inconclusive; x = no result given; [ ] = dose if it differs, or a comment. Unless noted, the call rests on the fitted dose curve; in most records, active means well fitted curve in the direction sought with a large enough effect; inconclusive means small, poorly fitted or top-dose-only effect, or another doubt; inactive means no such curve, though single readings can be large; an effect the other way counts as inactive or inconclusive. Potency means the concentration at half of the fitted maximal effect.

SMILES	AmpC inh detg	AMA1-RON2 inh	Vaccinia mCherry	Vaccinia Venus	AmpC no deterg	SARS PLP yeast
CCN(CC)CCCNc1nc2ccccc2c2[nH]c3ccc(OC)cc3c12	x	-5%	u	10µM*	x	x
O=C(CC1S/C(=N/N=C/c2ccco2)NC1=O)Nc1ccccc1 (stereo not drawn)	5%	91%	-13%	-2%	-31%	3%
O=C(Nc1ccc(Cl)cc1)C1CCN(S(=O)(=O)c2ccc(Br)s2)CC1	4%	x	-25%	-14%	x	x
CCOc1ccc(N(CC)C(=O)COc2cc(=O)n(CC)c3ccccc23)cc1	-9%	-11%	x	x	106%	-2%
Cc1ncc2c(c1CNS(=O)(=O)N(C)C)CCN(C(=O)/C=C/c1cccc(F)c1)C2	x	x	-4%	6%	x	x
CN(C)c1ccc(N=Nc2nc3ccccc3n2C)cc1	-5%	4µM*	x	x	-12%	-14%
Cc1ccc(Nc2c3c(nc4ccccc24)CCC3)cc1F	8%	x	10µM*	u	x	x
C#CCN(C[C@@H]1[C@@H](OC(=O)NCc2ccco2)[C@@H](OC(=O)NCc2ccco2)Cn2c(=O)ccc(=O)n21)S(=O)(=O)c1ccc(C)cc1	x	-1%	u	7.9µM*	x	x
OC(CNCc1ccccc1)Cn1ccc2ccccc21 (stereo not drawn)	1%	-25%	x	x	18µM*	10%
O=C(CCc1ccccc1)NC(c1cccs1)c1cc(Cl)c2cccnc2c1O (stereo not drawn)	7%	97%	8.9µM*	u	-33%	12%
CC(C)c1ccc(N(C(=O)c2snc(C(N)=O)c2N)C(C(=O)NCC2CCCO2)c2ccc(N(C)C)cc2)cc1 (stereo not drawn)	6%	14µM*	u	u	124%	u
Cc1c(C(=O)NCC(C)C)sc2ncnc(NCC3CCCO3)c12 (stereo not drawn)	x	x	-11%	-1%	x	x
O=C(Cc1coc2cc3c(cc12)CCC3)OCc1cc(=O)n2c(n1)sc1ccccc12	-1%	-19%	x	x	32µM*	-4%
CC(C)(C)c1ccc(C2=NC(C)(C)N(CC(=O)Nc3ccc(F)c(F)c3)C2=O)cc1	1%	x	-16%	-20%	x	x
COC(=O)C1=C(C)NC(=O)CC1c1ccc(C(=O)OC)cc1 (stereo not drawn)	u	5%	x	-20%	-2%	-9%
O=C(COc1ccc2ccccc2c1)Nc1ccc(S(=O)(=O)N2CCCCCC2)cc1	1%	-12%	-24%	u	18µM*	-2%
CCCCN(CCCC)c1ccc(C=Nc2ccc(/C=C/c3ccnc4ccccc34)cc2)cc1C	x	x	-17%	-14%	x	x
CCCCC/C=C\C\C=C/C=C/C=C/[C@@H](SC[C@H](NC(=O)CC[C@H](N)C(=O)O)C(=O)NCC(=O)O)[C@@H](O)CCCC(=O)O	x	x	-3%[0.293 µM]	-15%[0.293 µM]	x	x
CC(C)C(=O)Nc1ccccc1N1CCN(S(C)(=O)=O)CC1	1%	u	x	x	0.28µM*	-1%
CC(C)NC(=O)COC(=O)c1ccccc1OCC(=O)Nc1ccc(Br)cc1	x	x	-12%	-7%	x	x
O=C1/C(=C/c2ccc(O)c(O)c2)SC(=S)N1Nc1ccccc1	2%	u	164%	i	25µM*	5%
CC(C)c1cc(C(=O)NNC(=S)NC2CCCCC2)cs1	6%	96%	-28%	-25%	14µM*	-5%
CC(C)(C)c1ccc(S(=O)(=O)/C=C/C#N)cc1	x	x	-15%	-22%	x	x
COc1cccc(Nc2sc(C(=O)c3ccc(F)cc3)c(N)c2C(=O)NCc2ccc(C)cc2)c1	9%	x	-3%[7.34 µM]	-21%[7.34 µM]	x	x
O=C(NC1CC1)c1ccc2snnc2c1	-6%	15%	i	-8%	-17%	1%
SMILES	AmpC inh detg	AMA1-RON2 inh	Vaccinia mCherry	Vaccinia Venus	AmpC no deterg	SARS PLP yeast
Cn1cccc1Cc1nnc(SCC(=O)N2CCOCC2)n1-c1ccc(F)cc1	-10%	-2%	-1%	5%	2.5µM*	u
Cc1ccc(C)c(NC(=O)CN(C)C(=O)[C@@H](NC(=O)c2ccc(C(C)(C)C)cc2)C(C)C)c1	-1%	1%	28µM*	14µM*	242%	-4%
O=C(CCc1c[nH]c2ccccc12)N1CCC(n2c(C3CCCO3)nc3cc(C(F)(F)F)ccc32)CC1 (stereo not drawn)	x	x	2%	2%	x	x
Cc1cc(Br)ccc1NC(=O)COC(=O)c1ccccc1OCC(=O)N(C)C	x	x	3%	-3%	x	x
CCOC(=O)C1=C(C)Nc2ccccc2N=C1NC(=O)C(c1ccccc1)c1ccccc1	-4%	22%	6%	1%	28µM*	0%
Cc1ccc([C@H]2C[C@H](O)[C@@H](n3cc(C4CC4)nn3)CN2Cc2cccs2)cc1	x	-6%	u	11µM*	x	x
CC(C)C(NC(=O)c1ccoc1)c1nnc2n1CCN(Cc1ccc3c(c1)Cc1ccccc1-3)CC2 (stereo not drawn)	x	x	-7%	-3%	x	x
Nc1nc(-c2ccc(Cl)cc2)c(N=Nc2ccc(S(=O)(=O)N3CCOCC3)cc2)s1	-11%	-8%	-14%	-5%	-28%	1%
O=C1/C(=C/c2ccccc2)C[C@@]2(O)[C@H]3Cc4ccc(O)c5c4[C@@]2(CCN3CC2CC2)C1O5 (stereo partly drawn)	x	12%	u	10µM*	-21%	-4%
Cc1ccc(-n2c3c(cc(C(=O)Nc4ccccc4C(N)=O)c2=O)C(=O)CC(C)(C)C3)cc1	0%	x	-24%	-18%	x	x
Oc1cc2c(cc1O)C1c3ccc(O)c(O)c3OCC1(O)C2 (stereo not drawn)	5%	2µM*	39%	84%	-10%	0%
O=C1c2ccccc2CCC1CNCCc1ccc(O)cc1 (stereo not drawn)	x	x	i	-12%	x	x
c1ccc(CCNc2ccnc3cc4ccccc4cc23)cc1	-5%	-1%	u	u	18µM*	0%
CC(=Nc1ccc(O)cc1)c1sc2ccccc2c1O	-4%	-7%	-15%	-24%	-39%	-16%
COC(=O)c1cc(NC(=O)c2oc(=O)c3ccccc3c2-c2ccccc2)cc(C(=O)OC)c1	2%	x	0%	-1%	x	x
NC(=O)C(=CNc1nc(-c2ccc(Cl)c(Cl)c2)cs1)C(N)=O	-7%	x	x	x	14µM*	2%
COc1ccc(-c2n[nH]c(C)c2-c2cscn2)c(O)c1	12%	98%	u	-10%	-3%	1%
COc1cc(/C=N/NC(=O)c2ccncc2)ccc1OC(C)=O	u	-8%	x	x	0%	-3%
Cc1cccc(/C=C/C(=O)c2ccc([N+](=O)[O-])o2)c1	0%	-4%	u	11µM*	-12%	-19%
CCc1cccc(CC)c1NC(=O)CN1CCN(c2ccccc2)CC1	u	-29%	-7%	-11%	69%	7.1µM*
O=C(NC(c1ccc(Cl)cc1)c1c(O)ccc2ccccc12)c1ccccc1 (stereo not drawn)	-3%	0%	10µM*	u	-23%	-2%
